PAFAH1B3 FP inh = PAFAH1B3 enzyme inhibitors, primary screen, biochemical, fluorescence polarization, human | actives 0.28% (n = 340,000) | inhibition, % at 3.39 µM | Platelet-activating factor acetylhydrolase IB subunit alpha1 (Homo sapiens), Q15102 | AID 492972, 2010 | recombinant PAFAH1B3, FP-rhodamine probe;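 active means inhibition above the screen-wide average of all tested compounds plus 3 SD, cut at about 25% in these data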;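 further: 0% = enzyme with DMSO only and 100% = wells lacking PAFAH1B3 protein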
Target sequence (Q15102 whole entry, looked up): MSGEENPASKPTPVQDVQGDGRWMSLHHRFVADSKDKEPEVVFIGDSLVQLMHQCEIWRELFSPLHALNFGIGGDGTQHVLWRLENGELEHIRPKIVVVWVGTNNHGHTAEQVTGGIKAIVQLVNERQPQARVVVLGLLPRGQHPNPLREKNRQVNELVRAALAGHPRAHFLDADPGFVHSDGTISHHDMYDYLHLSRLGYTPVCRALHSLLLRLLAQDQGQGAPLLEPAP
PAFAH2 inh = PAFAH2 enzyme inhibitors, primary screen, biochemical, fluorescence polarization, human; actives 0.99% (n = 340,000); AID 492956, 2010; recombinant PAFAH2, FP-rhodamine activity probe; Platelet-activating factor acetylhydrolase 2, cytoplasmic (Homo sapiens), Q99487; inhibition, % at 3.39 µM;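 active means inhibition above the mean over all tested compounds plus 3 SD, cut at about 30% in these data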;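 further: inhibitors block probe labeling of enzyme so polarization drops; 0% = enzyme with DMSO and 100% = wells lacking PAFAH2 protein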
PP5 primary = PP5 phosphatase inhibitors, primary screen, biochemical, fluorescence; AID 1987, 2009; inhibition, % at 6.7 µM; actives 0.18% (n = 320,000); purified PP5c, OMFP substrate fluorescence; Serine/threonine-protein phosphatase 5 (Homo sapiens), P53041;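 active means inhibition above the campaign's mean inhibition across all tested compounds plus 3 SD, cut at about 9.5% in these data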;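 further: 0% = DMSO only and 100% = 100 µM cantharidin control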
pPAFAH inh = pPAFAH enzyme inhibitors, primary screen, biochemical, fluorescence polarization, human | Platelet-activating factor acetylhydrolase (Homo sapiens), Q13093 | recombinant pPAFAH, FP-rhodamine probe fluorescence polarization | actives 1.5% (n = 330,000) | inhibition, % at 3.39 µM;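 active means inhibition above the mean inhibition across the screen plus 3 SD, cut at about 25% in these data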;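 further: inhibitors block binding of the rhodamine activity-based probe so polarization drops; 0% = enzyme with DMSO and 100% = wells lacking pPAFAH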
PP1 counter = PP1-alpha phosphatase inhibitors, primary screen, counter-screen for PP5 inhibitor project, biochemical, fluorescence, OMFP substrate, single point | Serine/threonine-protein phosphatase PP1-alpha catalytic subunit (Homo sapiens), P62136 | purified PP1alpha | inhibition, % at 6.7 µM | actives 0.9% (n = 320,000);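 active means inhibition above the mean inhibition of all tested compounds plus 3 SD, computed separately for each screening campaign, cut at about 15% in these data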
Target sequence (P62136 whole entry, looked up): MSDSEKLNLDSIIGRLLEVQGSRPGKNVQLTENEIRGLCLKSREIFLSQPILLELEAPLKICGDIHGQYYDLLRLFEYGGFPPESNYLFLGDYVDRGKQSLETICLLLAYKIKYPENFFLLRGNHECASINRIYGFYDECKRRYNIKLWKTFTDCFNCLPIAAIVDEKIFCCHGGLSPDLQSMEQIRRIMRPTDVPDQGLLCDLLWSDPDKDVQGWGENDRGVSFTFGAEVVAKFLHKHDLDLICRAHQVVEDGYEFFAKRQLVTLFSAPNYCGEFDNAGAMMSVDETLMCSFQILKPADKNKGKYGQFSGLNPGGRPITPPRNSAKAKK
PAFAH1B2 inh = PAFAH1B2 enzyme inhibitors, primary screen, biochemical, fluorescence polarization, human; recombinant PAFAH1B2, FP-rhodamine activity probe; actives 1.2% (n = 340,000); inhibition, % at 3.39 µM;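 active means inhibition above the mean of all tested compounds plus 3 SD, cut at about 24% in these data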;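 further: 0% = enzyme with DMSO and 100% = wells lacking PAFAH1B2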
PP1 inh confirm = PP1 phosphatase inhibitors, confirmation, biochemical, fluorescence, OMFP substrate, triplicate. shares compounds with PP1 counter. purified PP1alpha. inhibition, % at 6.7 µM. actives 52% (n = 1,900). AID 2358, 2010;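 active means mean PP1 inhibition above a set limit taken from the earlier primary screen, cut at about 15% in these data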
PP5 inh counter = PP5 phosphatase inhibition by PP1 hits, confirmation, counter-screen for PP1 inhibitor project, biochemical, fluorescence, triplicate; shares compounds with PP1 counter; purified PP5c, OMFP fluorescence; inhibition, % at 6.7 µM; actives 4% (n = 1,900); AID 2360, 2010;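 active means mean PP5 inhibition over triplicate wells above about 9.5% taken from the earlier PP1 screen, limit read from the data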
Numbers without * were called inactive. This is a sample that favours compounds with a hit; in the whole collection about 3.4% have one here.

How did CC(C)C(=O)Nc1ccccc1Cc1ccccc1 do in these assays?
PAFAH1B3 FP inh: 5; PAFAH2 inh: 3; PP5 primary: 3; pPAFAH inh: -2; PP1 counter: -3; PAFAH1B2 inh: 1

How did CCCc1c(C)nc(N2CCN(c3ccc(F)cc3)CC2)[nH]c1=O do in these assays?
PAFAH1B3 FP inh: 7; PAFAH2 inh: 1; PP5 primary: 1; pPAFAH inh: 3; PP1 counter: -3; PAFAH1B2 inh: 3

How did Cc1nn(CC(=O)Nc2ccc(C(=O)N3CCCCC3)cc2)c(=O)c2ccccc12 do in these assays?
PAFAH1B3 FP inh: 5; PAFAH2 inh: 3; PP5 primary: 5; pPAFAH inh: 1; PP1 counter: 23*; PAFAH1B2 inh: 4; PP1 inh confirm: -2; PP5 inh counter: 0

Results for CCOC(=O)C1Nc2ccc(OC(F)(F)F)cc2C2C=CCC12 (stereo not drawn) ?
PAFAH1B3 FP inh: 8; PAFAH2 inh: 14; PP5 primary: 1; pPAFAH inh: 5; PP1 counter: 0; PAFAH1B2 inh: 12

What do the screens show for `O=C(NCc1ccccc1)c1nc2c(nnn2Cc2cccc(Cl)c2)c(=O)[nH]1`?
PAFAH1B3 FP inh: 9; PAFAH2 inh: 8; PP5 primary: -3; pPAFAH inh: 5; PP1 counter: 21*; PAFAH1B2 inh: 8; PP1 inh confirm: 14; PP5 inh counter: -3

How did C#CCOCCOCCOCCNc1nc(N2CCN(C(=O)[C@H](CCCCN)n3cc(CCCC)nn3)CC2)nc(N2CCN(C(=O)[C@H](Cc3ccc(O)cc3)n3cc(CCO)nn3)CC2)n1 do in these assays?
PAFAH1B3 FP inh: -7; PAFAH2 inh: 7; PP5 primary: 2; pPAFAH inh: 7; PP1 counter: 21*; PAFAH1B2 inh: 1; PP1 inh confirm: -10; PP5 inh counter: 0

Results for N#C/C(=C/c1cccc(O)c1)C(=O)NCc1ccc(Cl)cc1 ?
PAFAH1B3 FP inh: -8; PAFAH2 inh: -5; PP5 primary: 2; pPAFAH inh: 5; PP1 counter: 0; PAFAH1B2 inh: 19

Results for O=C1OC(c2ccccc2)c2ccc3ccccc3c21 (stereo not drawn) ?
PAFAH1B3 FP inh: 1; PAFAH2 inh: 8; PP5 primary: 4; pPAFAH inh: 6; PP1 counter: 19*; PAFAH1B2 inh: -1; PP1 inh confirm: -2; PP5 inh counter: -2

Results for Cc1ccsc1/C=C/c1ccc2cccc(O)c2n1 ?
PAFAH1B3 FP inh: 5; PAFAH2 inh: -3; PP5 primary: 5; pPAFAH inh: 12; PP1 counter: 21*; PAFAH1B2 inh: 2; PP1 inh confirm: 19*; PP5 inh counter: 0

How did C#CCOCCOCCOCCNc1nc(N2CCN(C(=O)CCCCCCCCCCNC(=O)[C@H](CCCCN)n3cc(CCCC(=O)O)nn3)CC2)nc(N2CCN(C(=O)CCCCCCCCCCNC(=O)[C@H](CCCN=C(N)N)n3cc(C[C@@H](C)CC)nn3)CC2)n1 do in these assays?
PAFAH1B3 FP inh: 8; PAFAH2 inh: -6; PP5 primary: 1; pPAFAH inh: -1; PP1 counter: 42*; PAFAH1B2 inh: 1; PP1 inh confirm: 12; PP5 inh counter: -2

How did C/C(=N/NC(=O)CNC(=O)CCc1ccccc1)c1ccc(Cl)cc1 do in these assays?
PAFAH1B3 FP inh: -4; PAFAH2 inh: 4; PP5 primary: 4; pPAFAH inh: -2; PP1 counter: 1; PAFAH1B2 inh: 5

How did Cc1ccn2c(Nc3ccccc3C)c(-c3ccccn3)nc2c1 do in these assays?
PAFAH1B3 FP inh: 4; PAFAH2 inh: 7; PP5 primary: 4; pPAFAH inh: 16; PP1 counter: 32*; PAFAH1B2 inh: 12; PP1 inh confirm: 39*; PP5 inh counter: 3

How did CCOC(=O)N1CCc2c(sc3nc4n(c(=O)c23)N=C(C)CS4)C1 do in these assays?
PAFAH1B3 FP inh: -6; PAFAH2 inh: 4; PP5 primary: 1; pPAFAH inh: 3; PP1 counter: 0; PAFAH1B2 inh: -2

What do the screens show for `Cc1ccc2[nH]cc(CCNC(=O)c3cccs3)c2c1`?
PAFAH1B3 FP inh: 10; PAFAH2 inh: 0; PAFAH1B2 inh: 0

How did COc1cc(/C=C2\SC(=O)N(CC(=O)Nc3ccc(C)cc3)C2=O)cc(Cl)c1OCC(=O)O do in these assays?
PAFAH1B3 FP inh: 2; PAFAH2 inh: 2; PP5 primary: 0; pPAFAH inh: 9; PP1 counter: 43*; PAFAH1B2 inh: -2; PP1 inh confirm: 46*; PP5 inh counter: -5

Results for CCOc1ccc(C(=O)NC(=S)Nc2ccc(N3CCC(C)CC3)cc2)cc1[N+](=O)[O-] ?
PAFAH1B3 FP inh: 3; PAFAH2 inh: 3; PAFAH1B2 inh: -1

How did COc1ccc(C2=NN(C(=O)c3cccs3)C(c3ccccc3O)C2)cc1 (stereo not drawn) do in these assays?
PAFAH1B3 FP inh: -4; PAFAH2 inh: -1; PP5 primary: 2; pPAFAH inh: -2; PP1 counter: 27*; PAFAH1B2 inh: -2; PP1 inh confirm: 19*; PP5 inh counter: -5

Results for CC1Cc2cc(/C(O)=C3/C(=O)C(=O)N(CCCn4ccnc4)C3c3ccc(Br)cc3)ccc2O1 (stereo not drawn) ?
PAFAH1B3 FP inh: 1; PAFAH2 inh: 4; PP5 primary: 1; pPAFAH inh: 4; PP1 counter: 26*; PAFAH1B2 inh: -2; PP1 inh confirm: 31*; PP5 inh counter: 1

What do the screens show for `CCN(Cc1ccccc1)C(=O)CSc1nncn1C`?
PAFAH1B3 FP inh: 3; PAFAH2 inh: 5; PP5 primary: -1; pPAFAH inh: 1; PP1 counter: -6; PAFAH1B2 inh: 0

How did CC1CCCCN1S(=O)(=O)c1ccc(C(=O)Nc2nnc(-c3ccccn3)o2)cc1 (stereo not drawn) do in these assays?
PAFAH1B3 FP inh: 6; PAFAH2 inh: -3; PP5 primary: 4; pPAFAH inh: -2; PP1 counter: 23*; PAFAH1B2 inh: 9; PP1 inh confirm: 22*; PP5 inh counter: 1

What do the screens show for `CC(C)CNC(=O)COC(=O)c1c2c(nc3ccccc13)/C(=C/c1cccs1)CC2`?
PAFAH1B3 FP inh: 1; PAFAH2 inh: 3; PP5 primary: 1; pPAFAH inh: 11; PP1 counter: 6; PAFAH1B2 inh: -1

How did Cc1ccc(CN2CC(C(=O)NC(c3nc4ccccc4[nH]3)C(C)C)CC2=O)cc1 (stereo not drawn) do in these assays?
PAFAH1B3 FP inh: 2; PAFAH2 inh: -6; PP5 primary: 0; pPAFAH inh: 1; PP1 counter: 2; PAFAH1B2 inh: -2

What do the screens show for `Cc1cc(C(=O)COC(=O)c2ccc[nH]c2=O)c(C)n1-c1ccc(Br)cc1`?
PAFAH1B3 FP inh: 2; PAFAH2 inh: 7; PP5 primary: 3; pPAFAH inh: 5; PP1 counter: 18*; PAFAH1B2 inh: 1; PP1 inh confirm: 8; PP5 inh counter: -6
